# HT1080NT lethal = kills 2HG-producing HT-1080-NT fibrosarcoma cells | HT-1080-NT fibrosarcoma viability, CellTiter-Glo ATP luminescence, 48 h | Potency, µM (highest dose often 46.1 µM), without a hit: at the highest dose activity, negative = less viability, actives largely listed as cytotoxic | 1.6% of 360,000 active | AID 686970;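 further: NT is the 2HG producing partner of a matched IDH1 knockdown line; 0% = DMSO-treated cells and -100% = media-only wells without cells; nearly all actives have a fitted effect of over 55% in size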
#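 HT-1080-NT fibrosarcoma cells (2HG-overproducing), 750 cells/well in RPMI with 5% FBS, dosed after 2 h and incubated 48 h at 37C. CellTiter-Glo luminescence normalized to DMSO and no-cell wells; concentration-response curves fitted and classed.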
# TDP1 cell noCPT = qHTS for Inhibitors of human tyrosyl-DNA phosphodiesterase 1 (TDP1): qHTS in cells in absence of CPT. DT40 Tdp1-/- hTDP1 cells, no CPT, ATP luminescence, 48 h. Potency, µM (top dose mostly 46.2 µM), for the others: at the highest dose activity change, negative = growth inhibition, usual class: inhibitors. 15% of 420,000 active. AID 686978, 2013; further: on the % scale 0 is the no-effect control and ±100 the full control effect; nearly all actives have a fitted effect of over 55% in size
#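 Chicken DT40 Tdp1-/- cells stably complemented with human TDP1 were seeded at 400 cells/well with DMSO in place of 20 nM camptothecin. After compound pinning, cells grew at least 48 hr at 37 °C; viability read by CellTiter-Glo luminescence.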
# TGFb SMAD3 inh = TGF-b pathway inhibition | HepG2 CAGA-GFP TGF-b/SMAD3 reporter, GFP fluorescence, 18 h; TGF-beta stimulated, 500 pg/mL final | Potency, µM (top dose mostly 46.1 µM), for inactives: at the highest dose activity, negative = inhibition, hits mostly inhibitors | 1.2% of 410,000 active; further: on the % scale 0 is the no-effect control and ±100 the full control effect; nearly all actives have a fitted effect of over 65% in size
#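 Inhibition of TGF-beta-driven CAGA-GFP reporter expression in HEPG2 cells is measured by cellular GFP fluorescence after 18 h stimulation with 500 pg/mL recombinant TGF-beta in 1% FBS medium at 37 degrees C.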
# TDP1 cell CPT = growth inhibition of DT40 Tdp1-/-;hTDP1 cells with camptothecin (screen for TDP1 inhibitors). chicken DT40 Tdp1-/-;hTDP1 cells + 20 nM CPT, ATP luminescence, 48 h. AID 686979. 12% of 420,000 active. Potency, µM (doses to about 46.2 µM), for the others: at the top dose activity change, negative = growth inhibition, actives largely listed as inhibitors; further: on the % scale 0 is the no-effect control and ±100 the full control effect; nearly all actives have a fitted effect of over 55% in size
#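 Chicken DT40 Tdp1-/- cells complemented with human TDP1, 400 cells/well, exposed to compounds plus 20 nM camptothecin for at least 48 h at 37 C; viability read as ATP content by CellTiter-Glo luminescence.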
# HT1080 IDH1KD tx = HT-1080 IDH1 knockdown cell toxicity (counter line); 2% of 360,000 active; Potency, µM (series often up to 46.1 µM), for inactives: at the highest dose activity, negative = toxicity, usual class: cytotoxic; HT-1080 IDH1 knockdown viability, ATP luminescence, 48 h;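 further: 0% = DMSO wells and -100% = cell-free medium wells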
#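 Viability of IDH1-knockdown HT-1080 fibrosarcoma cells was assessed by CellTiter-Glo after 48 h at 37 °C with titrated compound; concentration-effect curves were classified by fit quality and response size.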
# HepG2 tox = HepG2 cytotoxicity, counter-screen for TGF-b inhibitors; HepG2 CAGA-GFP viability, ATP luminescence, 18 h; 0.76% of 410,000 active; Potency, µM (doses to about 46.1 µM), for inactives: at the top dose activity change, negative = cytotoxicity, hits mostly cytotoxic
#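 HepG2 CAGA-GFP cells (1000/well, DMEM with 1% FBS) received compound, then TGF-beta at 500 pg/mL final, and were incubated 18 hours at 37 degrees C. Viability was read by CellTiter-Glo luminescence. Media-only wells were set as complete cell-killing and DMSO as no toxicity.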
# The depositor's hits bear a star; ? = inconclusive; . = no result shown; ! = repeats disagree. The list is not random: actives were taken first. Their share in the collection is about 17%. The call rests on the fitted dose curve; in most records, active means well fitted curve in the direction sought with a large enough effect; inconclusive means small, poorly fitted or top-dose-only effect, or another doubt; inactive means no such curve, though single readings can be large; an effect the other way counts as inactive or inconclusive. Potency means the concentration at half of the fitted maximal effect.
SMILES,HT1080NT lethal,TDP1 cell noCPT,TGFb SMAD3 inh,TDP1 cell CPT,HT1080 IDH1KD tx,HepG2 tox
CC(=O)c1cccc(OCC(O)CNCC2COc3ccccc3O2)c1 (stereo not drawn),0.0%,-15.6%,4.4%,-1.4%,2.1%,-6.1%
COc1cc(C(=O)NCC(c2ccc3c(c2)OCO3)N2CCN(C)CC2)cc(OC)c1OC (stereo not drawn),.,-10.7%,13.6%,0.5%,.,-3.2%
Cc1cc(C)cc(N/C(N)=N/c2nc(C)cc(C)n2)c1,4.8%,?,-3.8%,?,1.0%,-2.0%
O=C(NCC1COc2ccccc2O1)C1CCN(S(=O)(=O)c2ccc(Cl)cc2)CC1 (stereo not drawn),0.7%,?,?,?,-0.3%,-13.1%
COc1ccc(N(CC(=O)NCCc2ccccc2)S(=O)(=O)c2c(C)nn(C)c2C)cc1,.,?,-3.0%,-11.7%,.,-7.9%
CCCCN(CCCNC(=O)C1CCN(S(=O)(=O)N2CCOCC2)CC1)c1ccccc1,-1.6%,13µM*,-8.1%,13µM*,-3.4%,-1.6%
O=C1COc2cc(S(=O)(=O)CCC(=O)N3CCN(c4ccccc4F)CC3)c(Cl)cc2N1,.,.,-8.8%,.,.,-20.3%
NS(=O)(=O)c1ccc(S(=O)(=O)N2CCN(c3nc(-c4cccs4)nc4ccccc34)CC2)cc1,.,?,-26.8%,?,.,0.2%
CCOC(=O)c1cc2c(=O)n3ccccc3nc2n(Cc2ccco2)c1=NC(=O)c1cccc(Br)c1,.,?,1.6%,16.4µM*,.,-44.5%
CN1CCN(c2ccc(C(=O)c3ccc(Br)cc3)cc2[N+](=O)[O-])CC1,-11.5%,14.6µM*,3.2%,?,?,-26.3%
Cc1ccccc1CSc1nc2nc(C)c(Cc3ccccc3)c(C)n2n1,.,16.4µM*,?,-109.1%,.,-25.7%
Clc1ccc(-c2nnc(-c3ccco3)nc2N2CCCCC2)cc1,8.5%,20.6µM*,-21.0%,20.6µM*,11.7%,-16.1%
O=C(CSc1nc2ccccc2o1)N/N=C/c1ccccc1,7.4%,-14.6%,2.1%,-19.7%,2.4%,-1.0%
Cc1ccc(OCC2Cn3c(nc4c3c(=O)[nH]c(=O)n4C)O2)cc1C (stereo not drawn),0.9%,10.3µM*,38.4%,?,-11.5%,-21.3%
Cc1cccc(N(C)C(=O)c2cc3c(=O)oc4ccc(C)cc4c3s2)c1,.,-25.4%,-3.3%,-1.9%,.,-9.1%
O=C(CC(=O)OCc1ccccc1)OCc1ccccc1,-0.2%,-0.5%,1.0%,-16.3%,2.7%,1.9%
CCOC(=O)c1c(C)oc2c1cc(O)c1ccccc12,-5.1%,-17.4%,-1.7%,-18.3%,-7.1%,-5.8%
COc1ccc(NC(=O)C(NC(=O)c2ccc(=O)[nH]c2)c2ccc(C)cc2)cc1 (stereo not drawn),1.9%,-1.6%,-0.5%,-10.0%,12.9%,-21.4%
Cc1ccccc1CN1CCN(c2nc3ccccc3s2)CC1,-3.1%,-15.2%,-1.4%,18.4µM*,-7.9%,-27.0%
O=C(/C=C1\NC2(CCCC2)Cc2ccccc21)N1CCOCC1,?,11.6µM*,?,11.6µM*,?,-31.0%
CN1CCN(S(=O)(=O)c2ccc(-c3noc(C4CCN(S(C)(=O)=O)CC4)n3)cc2)CC1,10.6%,-11.4%,-16.8%,-7.1%,8.6%,0.1%
Cc1nn2c(-c3ccco3)ccnc2c1-c1ccc(F)cc1,.,-16.2%,34.3%,-17.6%,.,6.9%
COC(=O)C(C)(C)ONC(=O)Nc1ccccc1Cl,22.2%,-6.6%,0.3%,5.0%,6.4%,-4.5%
Cn1c(SCC(=O)Nc2cccc(S(=O)(=O)NC3=NCCCCC3)c2)nnc1-c1ccncc1,-3.5%,-5.2%,-5.0%,-7.1%,-7.0%,-57.8%
CCCc1cc(=O)[nH]c(SCC(=O)N(C)C2CCCCC2)n1,-0.6%,-0.1%,16.7%,16.8%,-8.3%,-33.0%
SMILES,HT1080NT lethal,TDP1 cell noCPT,TGFb SMAD3 inh,TDP1 cell CPT,HT1080 IDH1KD tx,HepG2 tox
COCCn1c(=S)[nH]c2cc(C(=O)N(CCO)Cc3ccccc3)ccc2c1=O,2.8%,0.1%,0.3%,-26.2%,0.7%,-3.4%
CC(C)(C)CN1CCC(n2nccc2NC(=O)c2ccccc2Cl)CC1,-5.8%,0.2%,17.2%,9.2%,11.3%,16.9%
O=C(C[n+]1cc(-c2ccc(Cl)cc2)n2c1CCC2)Nc1nc(-c2ccccc2)cs1,9.7%,5.8µM*,-18.4%,?,-6.2%,-30.1%
Cc1occc1-c1nnc(SCC(=O)Nc2nc3ccccc3s2)o1,0.7%,-17.7%,2.9%,-0.7%,?,-33.4%
O=C(CCSc1ccccn1)c1ccccc1,4.8%,2.59µM*,?,2.31µM*,?,-22.5%
COc1cccc(C(O)c2ncc(-c3cccc(C(F)(F)F)c3)[nH]2)c1 (stereo not drawn),?,?,4.5%,?,-21.4%,-0.5%
Cc1ccc(NC(=O)Cn2nnc(C(=O)NCc3ccc(Cl)cc3)c2N)cc1F,0.4%,23.1%,-0.6%,1.2%,-10.3%,-4.1%
COc1ccccc1CNC(=O)c1ccc(CSc2nc3ccncc3n2Cc2cccc(F)c2)cc1,.,18.4µM*,?,?,.,-23.2%
CC(C)=C[C@@H]1C[C@H](C)[C@H]2CC[C@H](C)c3c(O)c(O)c(C)c1c32,-1.1%,?,-10.2%,20.6µM*,-4.2%,-41.6%
Cc1cc(C)cc(Oc2ccccc2/C=N\O)c1,-13.4%,-11.5%,?,-7.6%,-9.6%,-49.2%
O=S(=O)(c1ccccc1)N1N=C(c2ccc(Br)cc2)CC1c1ccco1 (stereo not drawn),-1.3%,16.4µM*,-1.5%,16.4µM*,-13.3%,-3.6%
CCSc1nnc(Nc2ccccc2)s1,14.1%,-21.7%,-3.5%,-6.7%,17.6%,9.0%
CCO[C@@H]1OC(C(=O)N2CCN(Cc3ccc4c(c3)OCO4)CC2)=C[C@H](c2coc3ccccc3c2=O)[C@H]1CCCO,1.4%,18.4µM*,-17.6%,16.4µM*,-1.7%,-20.6%

# Screening results: PubChem, National Center for Advancing Translational Sciences (NCATS)
